Measured values from PubChem BioAssay (NCATS).
Inconclusive results are not listed. The source made the active and inactive calls. Calls come from the whole dose curve; as a rule, active = well fitted inhibition curve with a large enough effect; inconclusive = small, poorly fitted or top-dose-only effect, or effect the other way; inactive = flat fitted curve, though single readings scatter.

assay: qHTS for Inhibitors of Plasmodium falciparum (CP250) proliferation (AID 504320); settings: P. falciparum CP250 in erythrocytes, SYBR Green DNA, 72 h; series mostly up to 6.7 µM; activity change, negative = inhibition: at the top concentration
From the text: Plasmodium falciparum is a virulent malarial parasite that kills 1-2 million people worldwide each year. Malaria not only inflicts tremendous suffering and morbidity on the human population, but has dramatically influenced the course of civilization with profound sociological and economic implications (Shah, S. 2010). Transmitted by mosquitoes, the sporozoite form of the parasite enters the blood stream to infect hepatocytes, where they become merozoites that infect red blood cells (erythrocytes). Within erythrocytes, merozoites begin a […] cycle of growth and division, after which the parasite is released to infect new red blood cells. Gametocytes, which form within erythrocytes as well, circulate in the bloodstream and are ingested by the mosquito, thereby completing the life cycle (see CDC website). To profile malarial lines for differential chemical responses and to identify inhibitors of malarial growth, an assay that measures P. falciparum growth and replication within erythrocytes was employed. This assay uses a DNA binding fluorescent dye (SYBR Green) to detect parasite DNA following cell lysis. Because mature erythrocytes lack DNA, only Plasmodium-derived DNA is detected. The P. falciparum line cp250, derived from a malarial isolate from Cambodia, (Mu, J., et al. 2010) was added to the panel of lines, Dd2, HB3, 7G8 and GB4 in this study. Laboratory of Assay Development and Screening Technology [ADST] and NIH Chemical Genomics Center [NCGC] Boston University, Chemistry Department, Center for Chemical Methodology and Library Development [CMLD-BU] NIH National Institute of Allergy and Infectious Diseases [NIAID]
ADST Assay Protocol Summary: The 1536-well SYBR Green viability assay was based on the method of Bennett et al (2004) and described previously in 1536-well format (Yuan J., et al. 2009). For screening 3 ul culture medium was dispensed into 1536 well black clear bottom plates (Aurora Biotechnologies) using a Multidrop Combi (Thermo Fisher Scientific Inc.), 23 nL compounds in DMSO were added by a pin transfer (Cleveland, P.H. and Koutz, P.J, 2005) using a pin tool-based delivery system (Kalypsys), and 5 ul of erythrocytes infected with P. falciparum one of five lines (cp250, Dd2, HB3, 7G8 or GB4, 0.3% parasitemia, 2.5% hematocrit final concentration) were added. The plates were incubated at 37C in a humidified incubator in 5% CO2 for 72 h, and 2 ul lysis buffer (20 mM Tris HCl, 10 mM EDTA, 0.16% saponin, 1.6% triton X, 10X SYBR Green I (supplied as 10,000X final concentration by Invitrogen) was added to each well. The plates were mixed for 25 sec with gentle shaking and incubated overnight at room temperature in the dark. The following morning, fluorescence intensity at 485(14) nm excitation and 535(25) nm emission wavelengths was measured on an EnVision (Perkin Elmer) plate reader. Plate reads were normalized relative to the control inhibitor (0.29 uM artemisinin) and vehicle (DMSO) wells present on each plate and then corrected by an algorithm using vehicle-only control plates at the beginning and end of the compound plate stack. References Shah, S. (2010). The Fever: how malaria has ruled humankind for 500,000 years. New York, Sarah Crichton Books. CDC web site, http://www.cdc.gov/malaria/about/biology/index.html Mu, J., Myers, R.A., Jiang, H., Liu, S., Ricklefs, S., Waisberg, M., Chotivanich, K., Wilairatana, P., Krudsood, S., White, N.J., et Plasmodium falciparum genome-wide scans for positive selection, recombination hot spots and resistance to antimalarial drugs Nature Genetics 2010, 42, pp 268-271 Bennett TN, Paguio, M., Gligorijevic, B., Seudieu, C., Kosar, A. D., Davidson, E., and Roepe, P. D. Novel, rapid, and inexpensive cell-based quantification of antimalarial drug efficacy Antimicrobial Agents Chemother. 2004, 48(5): pp 1807-10 Yuan J, Johnson RL, Huang RL, Wichterman J, Jiang HY, Hayton K, Fidock DA, Wellems TE, Inglese J, Austin CP, Su XZ. […]

Activity change, negative = inhibition, inactive:
COc1cc2c(c(OC)c1)[C@H](C=Cc1ccccc1)[C@@H]([C@H](O)CO)OC2 0.814%
C#CCCCON=C1C[C@@H](O)[C@H](O)[C@H]2[C@@H]3C(=O)N(Cc4ccc5c(c4)OCO5)C(=O)[C@@H]3CC[C@@H]12 3.08%
N#Cc1ccc2c(c1)C[C@]1(CCCCN3C(=O)c4ccccc4C3=O)Oc3cc(-c4ccccc4)oc(=O)c3[C@H]2O1 0.0254%
C[C@@H]1CC[C@H]2C(=O)O[C@H](CN=[N+]=[N-])CN2[C@@H]1c1ccc(Br)cc1 -0.106%
CC12C=C(C=Cc3ccc(F)cc3)C(C)(C1)C(c1ccc(F)cc1)CC2=O (stereo not given) -10.2%
COC(=O)CCC(=O)OC1(C)C(=O)C2=COC(c3ccc(OC)cc3)=CC2=C(Br)C1=O (stereo not given) 0.47%
C=CCN=C1NC(c2cccc(F)c2)C(C(=O)OC)=C(C)N1Cc1ccccc1 (stereo not given) -13.4%
COCCN1C(=O)NC(CCc2ccccc2)C(C(C)=O)=C1C (stereo not given) -2.76%
COc1ccc2c(c1)O[C@@H](c1ccc3c(c1)OCO3)[C@H](OC(=O)Nc1ccc(C)c(Br)c1)C2=O 0.938%
Cc1cccc(C)c1Nc1oc(-c2ccccc2)nc1-c1ccccc1F -18.3%
C=C(CCN1C=C(C(=O)OCC)C(c2ccccc2)NC1=O)OC (stereo not given) 0.0385%
C=CCNC(=O)[C@H]1C=C(OC)C(=O)C[C@H]2c3ccccc3C[C@]12C -0.687%
CCOC(=O)[C@@]1([C@@H](NC(=O)OC)c2ccco2)CCCC1=O -0.0239%
C=CCOC(=O)N[C@H](C(C(=O)OC)=C(C)NCc1ccccc1)c1cccc(OC)c1 8.14%
CCCCCC1=CC2=C(C(=O)OC)C(c3ccccc3)NC(=O)N2CC1 (stereo not given) -3.02%
CCCNC(=O)OC[C@H]1O[C@H](CCON=CC[C@@H]2C=C[C@H](OC(C)=O)[C@@H](COC(C)=O)O2)C=C[C@H]1Oc1ccc(OC)cc1 -16.6%
C[C@@H]1C=CCCO[C@]12C(=O)N(Cc1ccc(Br)cc1)c1cccc(Br)c12 -0.729%
CCCCCCCC1=CC2=C(Cl)C(=O)C(C)(OC(C)=O)C(=O)C2=CO1 (stereo not given) 1.39%
c1ccc(CCc2nc(-c3ccccc3)oc2Nc2ccc3ccccc3c2)cc1 -1.18%
C=C(CO[C@@H]1C=C[C@@H](c2ccccc2)O[C@@H]1CO)c1ccccc1 -0.0864%
COC(=O)C12C[C@H](C)C3C(C)C(c4ccccc4C31)N2C(=O)C(F)(F)F (stereo not given in full) 1.57%
COC(=O)C12C[C@@H](C)C3C(C)C(c4ccccc4C31)N2C(=O)C(F)(F)F (stereo not given in full) 2.81%
O=C1[C@H]2[C@@H]3[C@@H](O)[C@H](O)CC(=NOCc4ccccc4)[C@H]3CC[C@H]2C(=O)N1C[C@@H]1CCCO1 -0.0802%
C=CCOC(=O)C(C(C)=O)[C@@H](NC(=O)OC)c1cccc(F)c1 (stereo not given in full) 1.84%
COc1cc2c(cc1OC)CSC1C(=O)N(C)C(SC2)C(=O)N1C 5.38%
C=C(CCN1C=C(C(C)=O)C(c2ccccc2)NC1=O)c1ccc(OC)cc1 (stereo not given) 2.8%
COC(=O)NC(c1ccccc1)c1c[nH]c2ccccc12 (stereo not given) 1.57%
COC(=O)[C@@]1(C=C2c3ccc(F)cc3[C@@H](OC)[C@@H]2C)[C@@H]2OCCC[C@@H]21 3.63%
COC(=O)c1ccc(CN2C(=O)[C@]3(OCCC=C[C@@H]3C)c3ccccc32)cc1 0.727%
COc1ccc2c(c1)O[C@H](c1ccc3c(c1)OCO3)[C@@H](OC(=O)Nc1ccc(C)c(Br)c1)C2=O 3.05%
CCCC[C@H]1CN2[C@H](c3ccc(Br)cc3)[C@H](C)CC[C@H]2C(=O)O1 -1.29%
COc1ccc2c(c1)C[C@@H](C)O[C@]21C(=O)Nc2ccccc21 -17.7%
CCCNC(=O)OC[C@H]1O[C@H](CCON=C(C)CCC(=O)OC[C@H]2O[C@H](C#Cc3ccccc3)C=C[C@H]2Oc2ccc(C)cc2)C=C[C@H]1Oc1ccc(OC)cc1 3.53%

Potency, inactive:
COc1ccc(-c2nc3c(c4c2C[C@H](c2ccccc2)OC4)CN(S(=O)(=O)c2ccc(NC(C)=O)cc2)CC3)c(C)c1
C=CCNC(=O)N1CCc2nc(-c3ccccc3)c3c(c2C1)CO[C@@H](C)C3
COC(=O)C1=C(C(=O)OC)[C@@H]2N(Cc3ccccc3)c3ccccc3[C@@]23C[C@@H](C(=O)OC)N(C(=O)c2cc(C)oc2C)C3=N1
COC(=O)CCCC1=CC2=CC(=O)C(C)(OC(=O)c3cccs3)C(=O)C2=CN1Cc1ccco1 (stereo not given)
COC(=O)N1C(C)=Cc2ccccc2C1CC(C)=CC(C)=O (stereo not given)
CCCCc1cc2c(cn1)=C(OC(=O)C1CCCC1)C(C)(OC(=O)CC)C(=O)C=2 (stereo not given)
CCN1C(=O)N[C@@H](c2ccccc2)[C@H](C(=O)OC)[C@H]1C
